Screening results deposited in PubChem by Broad Institute.
Glyco luc inh – blocks N-linked glycosylation in D54 reporter cells | D54 ERlucT glycosylation luciferase reporter, 24 h; percent of 100 nM tunicamycin response | reporter increase, % at 12.5 µM | 360,000 compounds, 0.23% hits | AID 588692;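 active means mean luciferase reporter signal, scaled so untreated is 0 and the glycosylation-blocking control 100, at or above a set limit in every replicate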;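 further: luciferase carries N-glycosylation sites so blocking glycosylation raises the light; 0% = median of neutral control wells and 100% = median of 100 nM tunicamycin wells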
CASP6 VEID inh – inhibitors of human caspase-6; P55212; purified caspase-6, Z-VEID-R110 cleavage fluorescence; inhibition, % at 12.5 µM; 350,000 compounds, 0.53% hits;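 active means mean inhibition across replicates at least about 35%, with every replicate also reaching that limit, limit read from the data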;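 further: 0% = median of neutral control wells and 100% = no fluorescence left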
Target sequence (P55212 24-179 limits assumed): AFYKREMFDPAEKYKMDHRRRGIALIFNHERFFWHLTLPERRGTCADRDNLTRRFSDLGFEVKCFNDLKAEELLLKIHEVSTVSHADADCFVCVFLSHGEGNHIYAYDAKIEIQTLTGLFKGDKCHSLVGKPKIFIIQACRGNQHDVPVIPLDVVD
Target sequence (P55212 194-293 limits assumed): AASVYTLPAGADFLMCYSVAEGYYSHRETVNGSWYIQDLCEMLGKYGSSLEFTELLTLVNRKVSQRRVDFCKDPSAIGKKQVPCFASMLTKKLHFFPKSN
HDAC3 inhib – human HDAC3 inhibition. 320,000 compounds, 0.15% hits. O15379. recombinant HDAC3, fluorogenic peptide/trypsin coupled, fluorescence. inhibition, % at 8.3 µM. AID 2718; in the data active means inhibition above about 26%, passing the limit was not always enough
Target sequence (O15379 whole entry, looked up): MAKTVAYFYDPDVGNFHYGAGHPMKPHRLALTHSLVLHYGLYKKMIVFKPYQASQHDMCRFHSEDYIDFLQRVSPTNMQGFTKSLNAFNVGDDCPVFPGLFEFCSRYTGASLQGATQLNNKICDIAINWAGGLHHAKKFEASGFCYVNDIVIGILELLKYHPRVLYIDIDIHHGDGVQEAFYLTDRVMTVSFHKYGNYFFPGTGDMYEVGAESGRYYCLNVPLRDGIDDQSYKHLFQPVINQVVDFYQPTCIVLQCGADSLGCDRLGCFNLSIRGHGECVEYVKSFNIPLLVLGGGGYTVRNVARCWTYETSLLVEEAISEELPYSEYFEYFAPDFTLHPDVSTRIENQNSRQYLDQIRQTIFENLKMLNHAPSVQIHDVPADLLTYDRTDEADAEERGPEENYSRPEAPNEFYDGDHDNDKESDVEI
LANA DNA inh – KSHV C-LANA DNA binding inhibition | MBP-C-LANA/FAM-LBS DNA binding, fluorescence polarization | inhibition, % at 9 µM | 340,000 compounds, 0.078% hits | AID 504423;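 active means highest replicate inhibition at or above 60% at 9 µM, even if other replicates fall short; inactive means all replicates below 60% inhibition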;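 further: 0% = neutral control wells and 100% = 4 µM acridine orange control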
Keap1-Nrf2 PPI – inhibitors of human Keap1-Nrf2 protein-protein interaction; 340,000 compounds, 0.15% hits; AID 504523; Keap1 Kelch-Nrf2 peptide fluorescence polarization, 1536-well; inhibition, % at 9.4 µM; in the data active means inhibition above about 12%;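 further: human Keap1 Kelch domain with fluorescein labeled Nrf2 9mer peptide probe; 0% = neutral control wells and 100% = peptide positive control; higher means more block of Keap1 binding to Nrf2 peptide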
NSD2 inh – NSD2 (human) methyltransferase inhibition | O96028 | inhibition, % at 12.5 µM | NSD2 peptide methylation, AlphaScreen, 120 min | 310,000 compounds, 0.54% hits; in the data active means inhibition above about 50%
Starred values were filed as active, the others as inactive; nt = no result given. In the library only some 1.1% were active in any assay of this set; here they are far more common.

SMILES | Glyco luc inh | CASP6 VEID inh | HDAC3 inhib | LANA DNA inh | Keap1-Nrf2 PPI | NSD2 inh
COc1cccc(CNC(=O)C[C@@H]2CC[C@@H](NC(C)=O)[C@H](CO)O2)c1 | nt | -2 | nt | nt | nt | nt
C=CCOc1cccn2c(N(C=O)Cc3ccccc3)c(CC)nc12 | 1 | 37* | nt | nt | nt | 0
O=C1C(Nc2ccc(O)cc2)=C/C(=N/S(=O)(=O)c2cccs2)c2ccccc21 | -19 | 99* | nt | -1 | -4 | nt
COc1ccc(OC)c(N(CC(=O)Nc2ccc(NC(C)=O)cc2)S(C)(=O)=O)c1 | 3 | 4 | -7 | 1 | -2 | 1
C=CC[C@@H](CC(=O)N(CCO)Cc1ccccc1)C(=O)N[C@H](COC(=O)[C@@H](CC=C)CC(=O)OC(C)(C)C)Cc1c[nH]c2ccccc12 | -4 | -1 | 50* | -3 | -10 | nt
C[C@@H]1CN([C@H](C)CO)C(=O)c2cc(C3=CCCC3)cnc2O[C@H]1CN(C)Cc1ccccc1 | nt | 6 | nt | nt | nt | nt
O=C(Nc1ccc2c(c1)[C@H]1C[C@H](CC(=O)N3CCCCC3)O[C@H](CO)[C@H]1O2)Nc1ccccc1F | nt | 2 | nt | nt | nt | nt
Nc1ccc(C(=O)N/N=C/c2cn(Cc3ccccc3)c3ccccc23)cc1 | -4 | -3 | 15 | -1 | -9 | -2
CO[C@@H]1CN(C)C(=O)c2ccc(NC(=O)C3CC3)cc2OC[C@@H](C)N(C)C[C@H]1C | nt | 99* | nt | nt | nt | nt
Clc1ccc(-c2cn3cc(Cl)ccc3n2)cc1 | -17 | 0 | -11 | 1 | -2 | -3
CO[C@H]1CN(C)C(=O)c2cc(NC(=O)C3CC3)ccc2OC[C@@H](C)N(CC2CCOCC2)C[C@H]1C | nt | -1 | nt | nt | nt | nt
O=C(CSc1nc2ccccc2c(=O)[nH]1)Nc1ccc(N2CCOCC2)cc1 | 1 | 58* | 4 | 3 | 1 | 0
CC(C)N=C(Nc1ccccc1)c1cccnc1 | 1 | nt | -4 | 1 | -1 | -3
CCCNC(=O)[C@H]1[C@H](CO)[C@H]2Cn3c(ccc(C4=CCCC4)c3=O)[C@@H]1N2Cc1ccncc1 | nt | 1 | nt | nt | nt | nt
Cc1cc(N2CCCC2)ccc1NC(=O)CN1C(=O)NC2(CCCCC2)C1=O | 6 | 39* | 4 | -1 | 1 | 6
COCCNC(=O)[C@@H]1[C@@H](CO)[C@@H]2Cn3c(ccc(C4=CCCCC4)c3=O)[C@H]1N2C(=O)C1CCCC1 | nt | 5 | nt | nt | nt | nt
CC(C)c1cn(CC[C@@H]2CC[C@@H](NS(=O)(=O)c3ccccc3)[C@@H](CO)O2)nn1 | nt | 0 | nt | nt | nt | nt
C[C@@H]1CN([C@H](C)CO)C(=O)CCCn2cc(nn2)CO[C@@H]1CN(C)CC1CCCC1 | nt | 3 | nt | nt | nt | nt
CCOc1ccccc1NC(=O)CN(c1ccc(OC)cc1)S(=O)(=O)c1c(C)noc1C | 34* | nt | 4 | 0 | -2 | -1
CC(C)NC(=O)Nc1ccc2c(c1)C(=O)N([C@@H](C)CO)C[C@@H](C)[C@H](CN(C)C(=O)c1ccncc1)OCCCC[C@H](C)O2 | nt | 0 | nt | nt | nt | nt
N[C@@H](Cc1cc(I)c(O)c(I)c1)C(=O)O | -1 | 44* | 0 | 37 | -2 | nt
COc1ccc2nc(C)cc(Nc3ccc(N4CCN(C)CC4)cc3)c2c1 | 67* | nt | 7 | -17 | -7 | 13
FC(F)(F)c1nc(-c2cccnc2)ncc1-c1nnnn1-c1ccccc1 | 0 | nt | 2 | 1 | -3 | -1
O=C(CSc1ncn[nH]1)CSc1ncn[nH]1 | 6 | 6 | 37* | 2 | 4 | nt
CCN1C(=O)c2cccc3c(Cl)ccc(c23)C1=O | 5 | 2 | 4 | -1 | 2 | 3
SMILES | Glyco luc inh | CASP6 VEID inh | HDAC3 inhib | LANA DNA inh | Keap1-Nrf2 PPI | NSD2 inh
CC(C)CCn1c(=O)c2ccccc2n2c(CCC(=O)NCC3CCCO3)nnc12 (stereo unspecified) | 1 | 38* | -1 | 0 | -5 | -1
Nc1cc2cccnc2cc1Cl | 5 | 62* | nt | 0 | -7 | 36
CN(C)c1ccc2c3c(cccc13)C(=O)N(c1ccccc1)C2=O | nt | nt | -4 | nt | nt | nt
CO[C@@H]1CN(C)C(=O)c2cc(NC(C)=O)ccc2OC[C@H](C)N(C(=O)C2CC2)C[C@H]1C | nt | -1 | nt | nt | nt | nt
O=C(NCCNCc1ccccc1)c1ccco1 | -1 | 64* | nt | 1 | -1 | 3
COc1cc2c(ccc3cc(OC)c(OC)c(O)c32)cc1O | -6 | 86* | 0 | 19 | 4 | nt
C=CCC[C@@H](Cc1ccc(F)cc1)C(=O)OC[C@H](Cc1c[nH]c2ccccc12)NC(=O)[C@H](CC=C)CC(=O)NCCO | 5 | -1 | 32* | 3 | -3 | nt
COC(=O)C(=O)C1CCc2c(Cl)cc(OC)c(OC)c2C1=O (stereo unspecified) | 2 | 79* | nt | 3 | -1 | nt
CCN1C(=O)c2cccc3c(S(=O)(=O)Nc4ccccc4)ccc1c23 | 51* | nt | 3 | -1 | -4 | -8
CCOC(=O)N1CCN(C(=O)Cc2ccccc2[N+](=O)[O-])CC1 | -2 | 35* | -4 | 1 | -1 | -2
O=c1[nH]c(=O)n(C2CC(O)C(CO)O2)cc1I (stereo unspecified) | 81* | 1 | nt | -1 | -7 | 0
OC1CCCN(CC(O)COC(c2ccccc2)c2ccccc2)C1 (stereo unspecified) | 0 | 3 | 3 | 1 | -4 | 2
O=C(C[C@H]1C=C[C@@H](NC(=O)NC2CCCCC2)[C@H](CO)O1)NCc1ccc(Cl)cc1 | nt | 0 | nt | nt | nt | nt
Nc1c(N(Cc2ccccc2)C(=O)COc2ccc([N+](=O)[O-])cc2)c(=O)[nH]c(=O)n1Cc1ccccc1 | 123* | 3 | nt | 0 | -4 | -1
Cc1onc(-c2ccccc2)c1C(=O)n1nnc2ccccc21 | 1 | nt | 5 | 1 | -37 | -1
O=c1[nH]c(=O)n([C@H]2C[C@H](O)[C@@H](CO)O2)cc1Br | 48* | -1 | 5 | 0 | -7 | nt
C[C@H]1CCCCO[C@H](CN(C)Cc2ccc(Cl)c(Cl)c2)[C@@H](C)CN([C@@H](C)CO)C(=O)c2cc(NC(=O)Nc3cccc4ccccc34)ccc2O1 | nt | -3 | nt | nt | nt | nt
COc1cccc(CNC(=O)C[C@H]2CC[C@@H](NC(C)=O)[C@H](CO)O2)c1 | nt | -4 | nt | nt | nt | nt
CN1C(=O)c2cc(NC(=O)CC(F)(F)F)ccc2OC[C@H]2O[C@@H](CC(=O)NC3CCC3)CC[C@@H]21 | nt | 0 | nt | nt | nt | nt
CC1CN(C(=O)COC(=O)/C=C/c2ccc(C(F)(F)F)cc2)CC(C)O1 (stereo unspecified) | 0 | -2 | -1 | 0 | 1 | 1
CO[C@@H]1CN(C)C(=O)c2ccc(NC(=O)C3CC3)cc2OC[C@@H](C)N(C(=O)Cc2ccccn2)C[C@H]1C | nt | 39* | nt | nt | nt | nt
Cc1oc2cc(O)ccc2c(=O)c1-c1ccccc1 | 0 | 0 | -17 | 1 | -1 | 0
Cc1ccc(Nc2ccc(N)cc2S(=O)(=O)O)cc1 | 3 | 62* | -4 | 30 | -8 | 15
Cn1nc(C(F)(F)F)c(/C=N/OC(=O)c2ccccc2)c1SCc1ccc(Cl)cc1 | 73* | nt | 0 | -2 | 1 | 2
